This is a sample that favours compounds with a hit; in the whole collection about 9.8% have one here.
ALDH1A1 block: qHTS Assay for Inhibitors of Aldehyde Dehydrogenase 1 (ALDH1A1). Purified ALDH1A1, NADH fluorescence, propionaldehyde substrate. Potency, µM (top dose mostly 75.3 µM), for inactives: at the top dose activity, negative = inhibition, hits mostly inhibitors. hit rate 7.3% among 220,000. AID 1030, 2008;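 also: potency is read from the fitted curve at half-maximal effect; plate controls were no enzyme wells and a reference inhibitor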
HTT cytoprotect: qHTS Multiplex Assay to Identify Dual Action Probes in a Cell Model of Huntington: Cytoprotection (ATP); AID 1471, 2008; Potency, µM (top dose mostly 56.4 µM), without a hit: cytoprotection (ATP increase), most hits filed as activators; hit rate 0.14% among 230,000; PC12 HTT-Q103 induced, cytoprotection, ATP luminescence, 40 h; active = well fitted curve in the direction sought with a large enough effect; inconclusive = small, poorly fitted or top-dose-only effect, or another doubt; inactive = no such curve, though single readings can be large; an effect the other way counts as inactive or inconclusive; also: potency is read from the fitted curve at half-maximal effect; % of control where 0% means no effect; nearly all actives have a fitted effect of over 45% in size
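Compounds added alongside 100 nM tebufenozide, which induces toxic Q103 huntingtin exon 1-GFP in stable PC12 cells; surviving cells quantified by luminescent ATP measurement. Medium: phenol red-free DMEM, 5% equine and 5% calf serum.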
JMJD2E inh: qHTS Assay for Inhibitors of Human Jumonji Domain Containing 2E (JMJD2E); AID 2147, 2009; Potency, µM (titrated, usually from 57.1 µM), for the others: at the top dose activity change, negative = inhibition, hits mostly inhibitors; JMJD2E catalytic domain, FDH-coupled NADH fluorescence (FDH is formaldehyde dehydrogenase); hit rate 1.6% among 230,000; Lysine-specific demethylase 4E (Homo sapiens), B2RXH2;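 also: potency is read from the fitted curve at half-maximal effect; 0% = wells with enzyme and -100% = buffer wells without enzyme; nearly all actives have a fitted effect of over 50% in size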
CBFb-RUNX1 inh: qHTS Assay for Compounds Blocking the Interaction Between CBF-beta and RUNX1 for the Treatment of Acute Myeloid Leukemia; AlphaScreen CBFb-His/RUNX1-biotin binding, biochemical; 230,000 tested, under 10 active; Runt-related transcription factor 1 (Homo sapiens) + Core-binding factor subunit beta …; Potency, µM (series often up to 59.8 µM), for the others: top-dose activity, negative = inhibition, usual class: inhibitors; active = well fitted curve in the direction sought with a large enough effect; inconclusive = small, poorly fitted or top-dose-only effect, or another doubt; inactive = no such curve, though single readings can be large; an effect the other way counts as inactive or inconclusive; also: % of control where 0% means no effect
Target sequence (Q01196 whole entry, looked up): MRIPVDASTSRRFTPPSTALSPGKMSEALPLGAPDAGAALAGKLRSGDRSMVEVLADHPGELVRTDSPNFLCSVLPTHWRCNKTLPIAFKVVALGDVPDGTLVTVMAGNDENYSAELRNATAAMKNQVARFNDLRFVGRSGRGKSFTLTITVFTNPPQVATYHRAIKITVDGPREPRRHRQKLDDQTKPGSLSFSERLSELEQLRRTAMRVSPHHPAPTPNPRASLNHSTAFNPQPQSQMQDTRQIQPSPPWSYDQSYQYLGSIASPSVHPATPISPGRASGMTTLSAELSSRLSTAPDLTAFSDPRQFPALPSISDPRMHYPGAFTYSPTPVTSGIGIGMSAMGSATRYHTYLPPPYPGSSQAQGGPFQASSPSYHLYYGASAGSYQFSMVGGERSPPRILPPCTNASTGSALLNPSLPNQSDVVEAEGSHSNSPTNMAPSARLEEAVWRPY
Target sequence (Q13951 whole entry, looked up): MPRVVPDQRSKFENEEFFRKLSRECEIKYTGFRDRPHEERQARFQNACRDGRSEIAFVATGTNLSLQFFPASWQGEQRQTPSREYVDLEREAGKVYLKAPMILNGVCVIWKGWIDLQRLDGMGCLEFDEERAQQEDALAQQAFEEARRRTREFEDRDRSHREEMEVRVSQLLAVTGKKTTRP
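CBF-beta (His) and RUNX1 (biotin), 30 nM each; 20 min preassociation; + compound, 15 min; + beads 50 ng each (Ni, streptavidin), 90 min; RT; AlphaScreen read.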
HPGD inh: qHTS Assay for Inhibitors of HPGD (15-Hydroxyprostaglandin Dehydrogenase) | Potency, µM, for inactives: at the top dose activity change, negative = inhibition, actives largely listed as inhibitors | AID 894, 2007 | hit rate 4.3% among 150,000 | purified HPGD, NADH fluorescence kinetic, PGE2 substrate; also: potency is read from the fitted curve at half-maximal effect; % is scaled to controls: 0 for no effect and ±100 for the full control effect
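NADH formation kinetics: reaction with 30 uM PGE2 and 1 mM NAD+ (final), 20 nM enzyme, Tris-HCl pH 8 with Tween 20, after 15 min compound preincubation at room temperature. Fluorescence change, last versus first of five reads.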
HttQ103 aggreg: qHTS Multiplex Assay to Identify Dual Action Probes in a Cell Model of Huntington: Aggregate Formation (GFP) | PC12 HttQ103-GFP aggregates, Acumen cytometry, 40 h | Potency, µM (titrated, usually from 46.1 µM), without a hit: at the top dose activity change, negative = inhibition, actives largely listed as inhibitors | hit rate 1.1% among 220,000; active = well fitted curve in the direction sought with a large enough effect; inconclusive = small, poorly fitted or top-dose-only effect, or another doubt; inactive = no such curve, though single readings can be large; an effect the other way counts as inactive or inconclusive; also: potency is read from the fitted curve at half-maximal effect; % is scaled to controls: 0 for no effect and ±100 for the full control effect; nearly all actives have a fitted effect of over 60% in size
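Multiplexed with ATP-based cell death, this channel scores GFP aggregates in PC12 cells expressing inducible HTTex1-Q103-GFP. Induction used 100 nM tebufenozide; compounds were tested in concentration series.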
Active calls of the source: *; [ ] = remark or other dose. Unless noted, calls follow the shape of the dose curve; as a rule, active = well fitted inhibition curve with a large enough effect (not every such curve was filed as active); inconclusive = small, poorly fitted or top-dose-only effect, or another doubt; inactive = no such curve, though single readings can be large or run the other way.

How did CC(C)Cn1c(N)c(C(=O)COC(=O)c2cnc(Cl)c(Cl)c2)c(=O)n(C)c1=O do in these assays?
ALDH1A1 block: 0.45µM*; HTT cytoprotect: -10%[10 µM]; JMJD2E inh: 10%; CBFb-RUNX1 inh: 5%; HttQ103 aggreg: -7%

What do the screens show for `CC1(C)CC(=O)c2cnc(NC(=O)CSC(=S)N3CCCCC3)nc2C1`?
HTT cytoprotect: -6%[10 µM]; JMJD2E inh: 6%; CBFb-RUNX1 inh: -10%; HttQ103 aggreg: -7%[9.22 µM]

What do the screens show for `CCN1C(=O)[C@H]2[C@H]3[C@H](O)[C@H](O)C/C(=N/O[C@@H]4O[C@@H](COC(C)=O)[C@@H](OC(C)=O)[C@@H](OC(C)=O)[C@H]4OC(C)=O)[C@H]3CC[C@@H]2C1=O`?
ALDH1A1 block: 0%[13.5 µM]; HTT cytoprotect: -5%[10 µM]; CBFb-RUNX1 inh: 2%[13.1 µM]

How did CCOC(=O)c1c(NC(=O)/C=C\C(=O)O)sc(C)c1-c1ccccc1 do in these assays?
ALDH1A1 block: inconclusive; HTT cytoprotect: inconclusive; JMJD2E inh: -5%; CBFb-RUNX1 inh: 0%; HttQ103 aggreg: inconclusive

Results for Nc1c(C(=O)c2ccccc2)sc2snc(SCC(=O)c3ccccc3)c12 ?
ALDH1A1 block: 10µM*; HTT cytoprotect: -18%; JMJD2E inh: inconclusive; CBFb-RUNX1 inh: inconclusive; HPGD inh: -29%; HttQ103 aggreg: 7%

Results for CCOc1ccc(C(=O)NCC(=O)OCC(=O)N2CCCC2)cc1 ?
ALDH1A1 block: 8%; HTT cytoprotect: -15%; JMJD2E inh: 0%; CBFb-RUNX1 inh: 7%; HttQ103 aggreg: 33%

What do the screens show for `O=C(N/N=C/c1ccc(N2CCCCC2)o1)c1ccccc1`?
ALDH1A1 block: 25µM*; HTT cytoprotect: -1%[10 µM]; JMJD2E inh: -1%; CBFb-RUNX1 inh: -1%; HPGD inh: 16µM*; HttQ103 aggreg: 11%

What do the screens show for `Cc1ccc(N2C(=O)CS/C2=C(\C(Cl)=C(Cl)Cl)[N+](=O)[O-])cc1`?
ALDH1A1 block: 20µM*; HTT cytoprotect: 2%[10 µM]; JMJD2E inh: 1%; CBFb-RUNX1 inh: inconclusive; HPGD inh: -2%; HttQ103 aggreg: inconclusive

What do the screens show for `CO/N=C/NC(=O)c1c(OC)ccnc1Oc1ccccc1`?
ALDH1A1 block: 6.3µM*; HTT cytoprotect: -9%; JMJD2E inh: 5%; CBFb-RUNX1 inh: 5%; HPGD inh: -8%; HttQ103 aggreg: 3%

What do the screens show for `CSc1nc(-c2ccccc2)nc(N2CCCC2)c1C(C)=O`?
ALDH1A1 block: 4%; HTT cytoprotect: -12%; JMJD2E inh: -2%; CBFb-RUNX1 inh: 13%; HPGD inh: 20µM*; HttQ103 aggreg: 1%

What do the screens show for `O=C(Nc1cc(S(=O)(=O)Nc2ccc(Cl)cc2)ccc1N1CCCCC1)c1ccc(F)cc1`?
ALDH1A1 block: 28µM*; HTT cytoprotect: -9%[10 µM]; JMJD2E inh: inconclusive; CBFb-RUNX1 inh: 2%; HPGD inh: inconclusive; HttQ103 aggreg: -19%

Results for COc1ccc(C)cc1S(=O)(=O)N(CC(=O)NCc1ccc(Cl)cc1)Cc1ccccc1 ?
ALDH1A1 block: 1%; HTT cytoprotect: -25%[10 µM]; JMJD2E inh: 8%; CBFb-RUNX1 inh: 4%; HPGD inh: -6%; HttQ103 aggreg: 28µM*

Results for COc1ccc(C(=O)N/N=C(\Cc2ncc[nH]2)c2ccccc2)cc1 ?
ALDH1A1 block: inconclusive; HTT cytoprotect: -54%; JMJD2E inh: -11%; CBFb-RUNX1 inh: -18%; HttQ103 aggreg: inconclusive

Results for O=C(c1ccco1)N1CCCN(C(=O)c2ccco2)CC1 ?
ALDH1A1 block: 1%; HTT cytoprotect: 6%; JMJD2E inh: 9%; CBFb-RUNX1 inh: 12%; HPGD inh: -5%; HttQ103 aggreg: -1%

Results for CCn1ccnc1CN(C)Cc1cn(-c2cccc(C)c2)nc1-c1cccc(F)c1 ?
ALDH1A1 block: 20µM*; HTT cytoprotect: -39%; JMJD2E inh: -17%; CBFb-RUNX1 inh: -11%; HttQ103 aggreg: -5%

Results for CC(=O)c1ccc(NC(=S)N2c3ccccc3CC2C)cc1 (configuration not stated) ?
ALDH1A1 block: 25µM*; HTT cytoprotect: -15%; JMJD2E inh: -12%; CBFb-RUNX1 inh: -10%; HttQ103 aggreg: -14%

How did CC1CCc2c(sc(NC(=O)CCCn3cnc([N+](=O)[O-])n3)c2C(N)=O)C1 (configuration not stated) do in these assays?
ALDH1A1 block: -13%; HTT cytoprotect: -19%; JMJD2E inh: -4%; CBFb-RUNX1 inh: -11%; HttQ103 aggreg: 1%

What do the screens show for `O=C1C=C(O)c2cccc(O)c2C1=O`?
HTT cytoprotect: -4%[10 µM]; JMJD2E inh: 7.9µM*; HttQ103 aggreg: -2%[9.22 µM]

How did CCCCCCNC(=O)c1ccc(Br)o1 do in these assays?
ALDH1A1 block: -8%[120 µM]; HTT cytoprotect: -45%[96.6 µM]; JMJD2E inh: 6%; CBFb-RUNX1 inh: 8%[89.1 µM]; HPGD inh: inconclusive; HttQ103 aggreg: -7%

What do the screens show for `COCC(C)N=C1NN=C(c2cc(C)n(Cc3ccccc3Cl)c2C)CS1` (configuration not stated)?
ALDH1A1 block: inconclusive; HTT cytoprotect: -105%; JMJD2E inh: inconclusive; CBFb-RUNX1 inh: -24%; HttQ103 aggreg: inconclusive

Results for CCSc1nnc(NC(=O)c2c(-c3ccccc3Cl)noc2C)s1 ?
ALDH1A1 block: 11µM*; HTT cytoprotect: 17%; JMJD2E inh: -3%; CBFb-RUNX1 inh: 23%; HPGD inh: -26%; HttQ103 aggreg: 10%

What do the screens show for `CC1CCCCC1NC(=O)C1CCN(C(=O)NC2CCCCC2)CC1` (configuration not stated)?
ALDH1A1 block: -2%; HTT cytoprotect: 6%[10 µM]; JMJD2E inh: 3%; CBFb-RUNX1 inh: 5%; HPGD inh: -12%; HttQ103 aggreg: 2%

What do the screens show for `CCCC12CN3CC(C)(CN(C1)C3c1ccc3c(c1)OCO3)C2=O` (configuration not stated)?
ALDH1A1 block: 2µM*; HTT cytoprotect: -12%; JMJD2E inh: -2%; CBFb-RUNX1 inh: 4%; HPGD inh: -6%; HttQ103 aggreg: 4%

Results for Cc1cc(C)c(S(=O)(=O)Nc2cc(SCC(=O)O)c(O)c3ccccc23)cc1C ?
ALDH1A1 block: inconclusive; HTT cytoprotect: -18%[10 µM]; JMJD2E inh: 28µM*; CBFb-RUNX1 inh: -10%; HPGD inh: 1.1µM*; HttQ103 aggreg: -6%

Results for COc1ccc(C(=O)CCN2CCc3cc(OC)c(OC)cc3C2)cc1 ?
ALDH1A1 block: 0.22µM*; HTT cytoprotect: -33%; JMJD2E inh: 7%; CBFb-RUNX1 inh: 3%; HttQ103 aggreg: inconclusive

What do the screens show for `COc1ccc2cnnc(SCC(=O)Nc3ccc(C(=O)O)cc3)c2c1OC`?
ALDH1A1 block: inconclusive; HTT cytoprotect: -10%[10 µM]; JMJD2E inh: inconclusive; CBFb-RUNX1 inh: 1%; HPGD inh: inconclusive; HttQ103 aggreg: -2%

Results for O=S(=O)([N-]c1nc2ccccc2nc1-[n+]1ccccc1)c1ccc(F)cc1 ?
ALDH1A1 block: -2%; HTT cytoprotect: -3%; JMJD2E inh: 1%; CBFb-RUNX1 inh: 3%; HttQ103 aggreg: 11%
